# Experimental data as given in the supplement of paper PMC3334620.
# In all, about 33,000 sequences were measured (“E-score (-0.5 to 0.5)”: median about -0.056, highest 2% from about 0.38 on). The list comes from a sample in which the highest values are over-represented; it also holds similar and randomly drawn sequences.
# Molecular target: Stb4 (UniProt P50104)
# Assay: PBM E-score (8-mer binding enrichment) (E-score (-0.5 to 0.5)); higher = stronger / more preferred TF binding
# Conditions: protein concentration: 200 nM; construct: GST-DNA-binding domain
# Procedure, shortened: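 The E-score, a modified Wilcoxon-Mann-Whitney statistic, was computed by the Universal PBM Analysis Suite for every ungapped eight-base word pooled with its reverse complement. Scans behind it were normalised with masliner after bound GST-tagged yeast transcription factors were detected with fluorescent anti-GST. The proteins, at about 100-200 nM, had been applied to universal all-10-mer Agilent arrays made double-stranded by primer extension.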
# UniProt P50104, sequence (P50104 whole entry): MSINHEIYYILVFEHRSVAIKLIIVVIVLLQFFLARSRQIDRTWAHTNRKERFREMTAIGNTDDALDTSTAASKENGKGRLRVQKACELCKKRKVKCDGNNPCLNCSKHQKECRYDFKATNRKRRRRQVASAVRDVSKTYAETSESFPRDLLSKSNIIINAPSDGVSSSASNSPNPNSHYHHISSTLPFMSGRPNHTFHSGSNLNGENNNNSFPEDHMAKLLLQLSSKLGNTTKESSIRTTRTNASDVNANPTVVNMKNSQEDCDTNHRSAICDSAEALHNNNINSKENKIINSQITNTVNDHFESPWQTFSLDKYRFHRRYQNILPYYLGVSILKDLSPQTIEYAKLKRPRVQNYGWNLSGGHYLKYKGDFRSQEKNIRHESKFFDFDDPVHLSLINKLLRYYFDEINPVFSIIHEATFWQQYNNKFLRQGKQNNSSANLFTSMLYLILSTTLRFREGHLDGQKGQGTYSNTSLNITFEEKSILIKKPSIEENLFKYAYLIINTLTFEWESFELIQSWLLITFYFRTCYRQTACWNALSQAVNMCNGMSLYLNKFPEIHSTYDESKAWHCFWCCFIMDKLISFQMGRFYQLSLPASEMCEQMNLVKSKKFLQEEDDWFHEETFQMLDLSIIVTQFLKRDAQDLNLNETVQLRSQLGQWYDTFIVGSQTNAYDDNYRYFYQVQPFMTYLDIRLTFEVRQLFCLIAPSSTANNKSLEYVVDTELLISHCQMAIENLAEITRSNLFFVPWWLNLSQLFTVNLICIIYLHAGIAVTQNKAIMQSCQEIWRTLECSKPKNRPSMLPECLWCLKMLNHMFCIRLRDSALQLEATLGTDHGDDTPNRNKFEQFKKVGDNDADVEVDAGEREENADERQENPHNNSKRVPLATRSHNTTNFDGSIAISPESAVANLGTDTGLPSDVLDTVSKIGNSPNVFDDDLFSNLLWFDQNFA
row,Sequence,PBM E-score
1,CAGACGAA,0.0157
2,GCCCGAGA,0.352
3,ACCCCATC,-0.109
4,ATGTTCCG,0.448
5,CCTTCTAA,-0.338
6,ACGGATTA,0.145
7,ACCTCCCT,-0.111
8,CCAGACTC,-0.0717
9,ATATGGCG,0.0558
10,ATACCCGG,0.391
11,TGCCGGCA,0.296
12,ACGAAATC,-0.0845
13,AAAAACCT,0.0896
14,GCCGAATA,0.427
15,TACCAAAA,-0.12
16,CCCGCCAG,0.0645
17,ATTTATGC,-0.126
18,ACGAGGAG,-0.349
19,TGGATCAA,-0.243
20,AATCTCGT,-0.0273
21,GCCGGAGC,0.283
22,CGGACAGA,0.129

row,Sequence,PBM E-score
1,TACTCGGA,0.409
2,AATGGTTG,0.02
3,CTATCGTA,-0.199
4,CGAACGAG,0.0473
5,GTTTCCAA,-0.1
6,GACCCATC,0.0784
7,AGAGTGTA,-0.094
8,CCTCGGAG,0.408
9,GCTCCGAC,0.238
10,CAGGCACA,-0.178
11,AATCGGTA,0.205
12,ATGTCGGC,0.138
13,ACTTCCCA,-0.158
14,CACGAGAG,-0.136
15,GGGAAACA,0.175
16,ACACTGAG,-0.128
17,CTCCGAGA,0.409
18,ACCCGAGA,0.472
19,CGGAAGTC,0.414
20,GCTCAGAC,-0.19
21,ATAGCTTA,-0.106
22,ACGAGCGA,-0.402

row,Sequence,PBM E-score
1,CTTTCGGC,0.386
2,TAGCCGAA,0.446
3,GGGAACGA,0.0562
4,AGGATATA,-0.0497
5,ATTTCGGC,0.371
6,CACGCTCG,0.119
7,AAGAATAT,0.0558
8,ATTTCCGA,0.47
9,CTTCGAAC,-0.00115
10,GCCACGCC,-0.282
11,AGCTTCCC,-0.00142
12,GCGAGGGA,-0.129
13,ATCCCTTC,-0.183
14,GGTCCGAA,0.416
15,AGTTTTCG,0.152
16,CTGAACCA,-0.197
17,GAGTCGGA,0.387
18,GGTCTAAC,0.0261
19,CCGGGATC,0.384
20,CTTTCGTA,-0.177
21,AAGCCGAT,0.299
22,AAGCCTAA,-0.0457

row,Sequence,PBM E-score
1,ATCCGACA,0.442
2,ATGGGATG,-0.0874
3,ACCCCGAA,0.369
4,AACCGGAG,0.23
5,TCGGATAA,0.487
6,AAGATCCC,0.126
7,CGCGGCCG,0.136
8,CACGGATC,0.35
9,TATCCCGA,0.398
10,GAAACAGA,-0.0644
11,AGTTCGTG,-0.157
12,ATAGCCTC,-0.00394
13,AGAGCCGA,0.39
14,CATTTAGA,-0.00372
15,CAGGAACG,-0.144
16,GCGCCGCA,0.0423
17,TCGGCTAA,0.455
18,CTCCGACA,0.227
19,CCGAGAGA,0.373
20,AGGAACTA,0.0365
21,TCCAAAAA,0.0234
22,CTGATGTC,0.0602
